Source: the supplement of paper PMC6555819

These sequences were tested on VDR:RXRa (NR concentration 270 nM, RXRa partner concentration 90 nM) (assay: PBM binding z-score (relative to random genomic background probes); higher = stronger binding; sequences stand for … in GC…GCGATTGACAGCGTAGAATGAAGG).
Method: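 Protein-binding microarray (Agilent 4x180K custom design, double-stranded 60-nt probes: 5' GC cap, 34-nt variable region, 24-nt constant primer region; full probe sequence given). Purified or IVT nuclear receptor:RXRα heterodimers (3:1 NR:RXRα, mostly 270:90 nM) or homodimers were incubated for 1 h in PBS with 2% milk and no ligand, then detected with Alexa488 antibodies. Fluorescence from o1-orientation probes (~5 replicates averaged) was converted to z-scores against 500 random hg19 background probes. Variable regions are seed direct-repeat (DR0–DR5) sites, all their single-nucleotide variants and half-site ablations.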

Sequence | PBM binding z-score
CCGACTGGGTCATAAGGTTACCATAAGCCAGCCC | 2.81
TTACCAAGGTGAGCTGAGGTCGTTGAACCAACTC | 4.25
CCTACTGGGCCAAGGCCATTGATCAGTCAAAGCA | -0.446
ATATGTAGGTTATAGGGTCATTCAGTTTGCGCAT | 5.98
TAGCCTAGGTCAGATGGGGCCAGTATACGCTATA | 2.69
GCTAGTTGGTCAGTAAAAGGTCACAGACCGGTCG | 3.94
GCTAGTTGATCAGTAAAAGGTCACACACCGGTCG | 3.87
GCTTACGGGTCTAAGGTTATAGCATGAATAGAAT | 1.01
GGAACCAGGGCAAGTTGATAGCAGAGTTTGATGG | 0.319
AGAATGAGGTTAAGATCAGTGAAACAGAATACAT | 1.47
GGAACGAGGGGAAAGTTGATAGCATCTGTCGACG | -0.259
TCTTGTGGATCAGCAGGTTAAGAAAGCTGGCCAA | 0.405
ACTAGCAGGCCAAGGGTCACTTAAGATTAGTCCG | 2.88
TTTCCAAGGTGAGCTGAGGTCGTTGATCCAACTC | 4.12
AGAACGAGGGCACGCTGAGCTGATAGCAGAGTAG | 0.52
TCGAGTAGGTTAGGGGCTTTCAGAATGGCGTCGA | -0.3
CCTCGAAGGACAACAGGAGGTCAGAGCTGCCAGA | 1.73
CCGACTGGGCCAGAAAGGTTACCATACCATCCGG | 0.479
AATACAGGGTCATCGTCGGCCAGAGTACGCACAG | 5
GCTTACGGATCAAAGGTTATAGCATGAATAGAAT | 1.52

Sequence | PBM binding z-score
AGAACGAGGGCACGGTGAGTTGATAGCAGAGTAG | 2.56
GCGACTGGGGCATCAGCAGGTTAGCATAACTTAA | -0.526
AGTCAAAGTTCAAGACGAGGTAACGTAAAGCACG | 4.07
AGAATGAGGTTACCAAAGATCAGGAAAACGCTTG | 1.35
AGAATGAGGTTATATGTAGATCAGGGAAGAAAGT | 1.43
TCTTGTAGATCAGCAGATTAAGAAAGCTGGCCAA | 0.172
ATACCAAGTTGATCGTGAGGTCGTTGATACTAAC | 2.68
TCGCGGAGGACACGAAGGTCAGAGCTTTCCAGAG | 2.1
TAGCCTAGGTCATTGGGCCAGTATCGTACGCATC | 2.37
GCTAGTTGGTCAGTAAAAGGTCACACCCCGGTCG | 3.83
TCATATAGATAAAAGGTGAAAGTCGGTGTGGTAA | 1.35
CCTACTGGGCCAGGAAAGGTCATTGATTCAGTGA | 3.53
CCAGACGGGTGAAAGGTAACTCAGTCTGGTACGC | 0.319
CTCGAAAGGTCGTGCTCAGGTTAGTATACCAAAC | 3.79
TCATATACGTAAATGCTAGGTGAAAGTCCGATCT | 0.839
ACTAGGAGGCCAAGGGTCACTCAAGATTAGTCCG | 2.98
CCTACTTGGTCAGGAGGTCACACACCGGATATGA | 3.89
CGAACTAGGTCGGAACAGGACAGTGAAGGATGAT | -0.292
CCTCGGAGGACAGTAGGTCAGAGCTGTCCGCTTT | -0.11
ATCTCTAGGTATCAAGTTCAGTGAAAGAGAGGAC | 1.94
